Results reported in PubChem BioAssay AID1159580 (chemical genetic matrix, 2015).
About 2,000 (36%) of roughly 5,500 compounds were called active. Another 18% or so got no clear call; they are omitted. Rule as the data show it: active = normalized growth mostly below about 0.91 (no sharp cut-off); inconclusive = no clear call, values can overlap the other calls; inactive = mostly above about 0.92. This is one part of the list.

Test: chemical genetic growth profiling, strain panel (AID 1159580);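 also: tested at 20 µM; growth read once vehicle control cultures reached saturation at 30 °C; 1 = growth at the plate median or of vehicle wells; lower values mean less growth of the strain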
Conditions: growth OD
[1] = S. cerevisiae deletion strains, locus YAL013W, strain DEP1, stronger effect = lower value
[2] = S. cerevisiae deletion strains, locus YDR150W, strain NUM1, stronger effect = lower value
[3] = S. cerevisiae deletion strains, locus YGR229C, strain SMI1, stronger effect = lower value
[4] = S. cerevisiae deletion strains, locus YNL153C, strain GIM3, stronger effect = lower value
[5] = S. cerevisiae deletion strains, locus YNL322C, strain KRE1, stronger effect = lower value
[6] = S. cerevisiae deletion strains, locus YBR229C, strain ROT2, stronger effect = lower value
[7] = S. cerevisiae deletion strains, locus YDL101C, strain DUN1, stronger effect = lower value
[8] = S. cerevisiae deletion strains, locus YEL061C, strain CIN8, stronger effect = lower value
[9] = S. cerevisiae deletion strains, locus YGR078C, strain PAC10, stronger effect = lower value
[10] = S. cerevisiae deletion strains, locus YHR030C, strain SLT2, stronger effect = lower value
[11] = S. cerevisiae deletion strains, locus YHR087W, strain rtc3, stronger effect = lower value
[12] = S. cerevisiae deletion strains, locus YJR043C, strain POL32, stronger effect = lower value
[13] = S. cerevisiae deletion strains, locus YJR075W, strain HOC1, stronger effect = lower value
[14] = S. cerevisiae deletion strains, locus YLR039C, strain RIC1, stronger effect = lower value
[15] = S. cerevisiae deletion strains, locus YLR058C, strain SHM2 (second series), stronger effect = lower value
[16] = S. cerevisiae deletion strains, locus YLR085C, strain ARP6, stronger effect = lower value
[17] = S. cerevisiae deletion strains, locus YLR262C, strain YPT6, stronger effect = lower value
[18] = S. cerevisiae deletion strains, locus YML094W, strain GIM5, stronger effect = lower value
[19] = S. cerevisiae deletion strains, locus YMR219W, strain ESC1, stronger effect = lower value
[20] = S. cerevisiae deletion strains, locus YMR263W, strain SAP30, stronger effect = lower value
[21] = S. cerevisiae deletion strains, locus YMR307W, strain GAS1, stronger effect = lower value
[22] = S. cerevisiae deletion strains, locus YNL128W, strain TEP1, stronger effect = lower value
[23] = S. cerevisiae deletion strains, locus YNL298W, strain CLA4 (second series), stronger effect = lower value
[24] = S. cerevisiae deletion strains, locus YNR030W, strain Alg12, stronger effect = lower value
[25] = S. cerevisiae deletion strains, locus YPL055C, strain LGE1, stronger effect = lower value
[26] = S. cerevisiae deletion strains, locus YPL241C, strain CIN2, stronger effect = lower value
[27] = S. cerevisiae deletion strains, locus YPR135W, strain CTF4, stronger effect = lower value
[28] = S. cerevisiae deletion strains, locus YKL190W, strain CNB1, stronger effect = lower value
[29] = S. cerevisiae strains, strain wild type, stronger effect = lower value

Measured: normalized growth

Clc1ccc(N2CC3CCC(C2)N3)nn1
inactive: [1] 1.04 | S. cerevisiae deletion strains, locus YAL040C, strain CLN3, stronger effect = lower value 1.01 | S. cerevisiae deletion strains, locus YCL061C, strain MRC1 (second series), stronger effect = lower value 1.01 | [2] 1 | S. cerevisiae deletion strains, locus YDR363W, strain ESC2, stronger effect = lower value 1.01 | S. cerevisiae deletion strains, locus YER002W, strain NOP16, stronger effect = lower value 1 | [3] 1.03 | [4] 1.01 | S. cerevisiae deletion strains, locus YNL175C, strain NOP13, stronger effect = lower value 0.995 | S. cerevisiae deletion strains, locus YNL197C, strain WHI3, stronger effect = lower value 1 | S. cerevisiae deletion strains, locus YNL224C, strain SQS1, stronger effect = lower value 1 | [5] 1.04 | S. cerevisiae deletion strains, locus YOR083W, strain WHI5 (second series), stronger effect = lower value 0.959

O=C(N/N=C\c1cccs1)c1ccccc1CO
inactive: [1] 0.998 | [6] 1.01 | [7] 0.997 | S. cerevisiae deletion strains, locus YDL134C, strain PPH21, stronger effect = lower value 1 | [2] 1 | [8] 0.994 | [9] 0.994 | [3] 1 | [10] 1 | [11] 1 | S. cerevisiae deletion strains, locus YJL187C, strain SWE1, stronger effect = lower value 0.989 | [12] 0.999 | [13] 0.995 | [14] 0.999 | [15] 1.01 | [16] 0.996 | [17] 1.04 | [18] 0.986 | [19] 1 | [20] 0.997 | [21] 1 | [22] 1.01 | [4] 0.99 | [23] 1 | [5] 0.996 | [24] 1.01 | S. cerevisiae deletion strains, locus YOL006C, strain TOP1, stronger effect = lower value 0.994 | [25] 1.01 | [26] 0.992 | [27] 1.04

NC(=S)N/N=C\c1ccccc1
inactive: [1] 0.991 | [6] 1.02 | [7] 0.987 | [2] 0.963 | [9] 1.02 | [10] 0.823 | [11] 1.06 | [12] 1 | [13] 1.04 | [28] 0.973 | [14] 1.13 | [15] 1.01 | [17] 1.08 | [18] 0.872 | [19] 1 | [20] 0.982 | [4] 0.971 | [5] 1.03 | [24] 0.925 | [25] 0.872 | [26] 0.983 | [27] 0.886 | [29] 0.974
active: [8] 0.902 | [16] 0.301 | [21] 0.579 | [23] 0.836

CCOC(=O)N/N=C\c1cccs1
inactive: [1] 0.995 | [6] 1 | [7] 0.982 | [2] 0.996 | [8] 1 | [9] 1 | [10] 1.05 | [11] 0.992 | [12] 0.984 | [13] 0.972 | [28] 1.01 | [14] 1.07 | [15] 1.02 | [16] 1.01 | [17] 1.05 | [18] 0.996 | [19] 1 | [20] 0.997 | [21] 1.02 | [22] 1 | [4] 0.996 | [23] 1.03 | [5] 1.01 | [24] 1 | [25] 1.01 | [26] 0.993 | [27] 0.948 | [29] 1.01
